From PubChem BioAssay (NCI)
“And” between values parts separate entries of the source, which are not always exact repeats. Equal values may be shown once. Compounds without any hit were thinned out: in the full panel of roughly 83,000, 20% have a hit.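 Compound tested at a single concentration for 48 hours in 96-well plates; a percent growth value below 10 was scored as active.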 The source made the active and inactive calls.

Key:
Experiment in all cases: NCI-60 one-dose screen, 48 h (100 = growth as untreated, 0 = no growth, -100 = all killed)
SK-MEL-2 melanoma = test system: SK-MEL-2 melanoma
EKVX NSCLC = test system: EKVX NSCLC
SN12C renal = test system: SN12C renal
UO-31 renal = test system: UO-31 renal
TK-10 renal = test system: TK-10 renal
ACHN renal = test system: ACHN renal
CAKI-1 renal = details: 10 µM unless noted
A498 renal = details: 10 µM unless noted
CCRF-CEM leukemia = test system: CCRF-CEM leukemia
MOLT-4 leukemia = test system: MOLT-4 leukemia
SR leukemia = test system: SR leukemia
RPMI-8226 leukemia = test system: RPMI-8226 leukemia
OVCAR-8 ovarian = details: 10 µM unless noted
OVCAR-5 ovarian = test system: OVCAR-5 ovarian
OVCAR-4 ovarian = test system: OVCAR-4 ovarian
SK-OV-3 ovarian = test system: SK-OV-3 ovarian
IGROV1 ovarian = test system: IGROV1 ovarian
OVCAR-3 ovarian = test system: OVCAR-3 ovarian
HS 578T breast = test system: HS 578T breast
NCI/ADR-RES ovarian = test system: NCI/ADR-RES ovarian

Measured: growth

CCN(CC)CCOc1ccc2c(c1)C(=O)c1cc(OCCN(CC)CC)ccc1-2
59.6% (inactive) and 4.32% (active): UO-31 renal; 10 µM unless noted
67.1% (inactive) and 7.54% (active): RPMI-8226 leukemia; 10 µM unless noted
inactive: SK-MEL-2 melanoma; 10 µM unless noted 114% and 95.4% | EKVX NSCLC; 10 µM unless noted 90.5% and 59% | SN12C renal; 10 µM unless noted 73.2% and 61.6% | TK-10 renal; 10 µM unless noted 75.8% and 78.1% | ACHN renal; 10 µM unless noted 46.7% | CAKI-1 renal 85.7% | A498 renal 73.9% and 90.8% | CCRF-CEM leukemia; 10 µM unless noted 55.1% | SR leukemia; 10 µM unless noted 93% | OVCAR-8 ovarian 46.5% and 59.3% | OVCAR-5 ovarian; 10 µM unless noted 108% | OVCAR-4 ovarian; 10 µM unless noted 60.7% and 40.7% | SK-OV-3 ovarian; 10 µM unless noted 90% and 87.6% | IGROV1 ovarian; 10 µM unless noted 78.3% | OVCAR-3 ovarian; 10 µM unless noted 96.1% and 70.5% | HS 578T breast; 10 µM unless noted 97.8% and 91.7%
50.5% (inactive) and -16.2% (active): MOLT-4 leukemia; 10 µM unless noted

Nc1ccc2[nH]c(-c3ccccc3)cc(=O)c2c1
active: SR leukemia; 10 µM unless noted 4.32%
inactive: SK-MEL-2 melanoma; 10 µM unless noted 78.8% | EKVX NSCLC; 10 µM unless noted 96.1% | SN12C renal; 10 µM unless noted 98.2% | UO-31 renal; 10 µM unless noted 89.9% | TK-10 renal; 10 µM unless noted 123% | ACHN renal; 10 µM unless noted 102% | CAKI-1 renal 72.2% | A498 renal 84.2% | CCRF-CEM leukemia; 10 µM unless noted 67.9% | MOLT-4 leukemia; 10 µM unless noted 63.8% | RPMI-8226 leukemia; 10 µM unless noted 86.1% | OVCAR-8 ovarian 97.4% | OVCAR-5 ovarian; 10 µM unless noted 94.8% | OVCAR-4 ovarian; 10 µM unless noted 111% | SK-OV-3 ovarian; 10 µM unless noted 98.1% | IGROV1 ovarian; 10 µM unless noted 95.5% | OVCAR-3 ovarian; 10 µM unless noted 64.3% | HS 578T breast; 10 µM unless noted 107%

O=S1(=O)CC(Br)C(Br)C1 (stereo unspecified)
inactive: SK-MEL-2 melanoma; 10 µM unless noted 82.4% and 83.3% | EKVX NSCLC; 10 µM unless noted 93.9% | SN12C renal; 10 µM unless noted 93.2% and 88.3% | UO-31 renal; 10 µM unless noted 64.9% and 77% | TK-10 renal; 10 µM unless noted 40% and 63.8% | ACHN renal; 10 µM unless noted 42.2% and 69.8% | CAKI-1 renal 45.1% and 65.5% | A498 renal 112% | CCRF-CEM leukemia; 10 µM unless noted 33.7% | MOLT-4 leukemia; 10 µM unless noted 61.3% and 68.6% | SR leukemia; 10 µM unless noted 53.6% | RPMI-8226 leukemia; 10 µM unless noted 85.5% and 82.5% | OVCAR-8 ovarian 62.7% and 88.9% | OVCAR-5 ovarian; 10 µM unless noted 96.4% and 108% | OVCAR-4 ovarian; 10 µM unless noted 63.1% and 96% | SK-OV-3 ovarian; 10 µM unless noted 105% and 110% | IGROV1 ovarian; 10 µM unless noted 90.1% and 59% | OVCAR-3 ovarian; 10 µM unless noted 50.3% and 75.7% | HS 578T breast; 10 µM unless noted 91.4% and 89.7%

CC1(C)OB(c2ccc(Cn3cc(F)c(=O)[nH]c3=O)cc2)OC1(C)C
active: OVCAR-3 ovarian; 50 µM 4.62%
inactive: SK-MEL-2 melanoma; 10 µM 113% | SK-MEL-2 melanoma; 50 µM 41.5% | EKVX NSCLC; 10 µM 106% | EKVX NSCLC; 50 µM 72.1% | SN12C renal; 10 µM 102% | SN12C renal; 50 µM 80.8% | UO-31 renal; 10 µM 87.3% | UO-31 renal; 50 µM 72.8% | TK-10 renal; 10 µM 102% | TK-10 renal; 50 µM 79.3% | ACHN renal; 10 µM 103% | ACHN renal; 50 µM 92.1% | A498 renal 25.6% [50 µM] | CCRF-CEM leukemia; 10 µM 112% | CCRF-CEM leukemia; 50 µM 37.7% | MOLT-4 leukemia; 10 µM 99.3% | MOLT-4 leukemia; 50 µM 54.7% | SR leukemia; 10 µM 106% | SR leukemia; 50 µM 39.5% | RPMI-8226 leukemia; 10 µM 107% | RPMI-8226 leukemia; 50 µM 68.1% | OVCAR-5 ovarian; 10 µM 97.5% | OVCAR-5 ovarian; 50 µM 70.4% | OVCAR-4 ovarian; 10 µM 111% | OVCAR-4 ovarian; 50 µM 69.9% | SK-OV-3 ovarian; 10 µM 114% | SK-OV-3 ovarian; 50 µM 69% | IGROV1 ovarian; 10 µM 98.8% | IGROV1 ovarian; 50 µM 44.1% | OVCAR-3 ovarian; 10 µM 104% | HS 578T breast; 10 µM 100% | HS 578T breast; 50 µM 37% | NCI/ADR-RES ovarian; 10 µM 102% | NCI/ADR-RES ovarian; 50 µM 94.1%

CNC(=O)c1cc(Oc2ccc(NC(=O)Nc3ccc(Cl)c(C(F)(F)F)c3)cc2)ccn1
-11.8% (active) and 25.8% (inactive): TK-10 renal; 10 µM unless noted
-8.61% (active) and 23.9% (inactive): SR leukemia; 10 µM unless noted
-20.9% (active) and 12.5% (inactive): SK-OV-3 ovarian; 10 µM unless noted
18.9% (inactive) and 3.16% (active): OVCAR-3 ovarian; 10 µM unless noted
active: SK-MEL-2 melanoma; 10 µM unless noted -42.9% | EKVX NSCLC; 10 µM unless noted 4.85% and -2.85% | SN12C renal; 10 µM unless noted 6.54% and -7.24% | UO-31 renal; 10 µM unless noted -28.5% and -81.1% | ACHN renal; 10 µM unless noted 5.96% and 0% | CAKI-1 renal 7.37% and -32.6% | A498 renal -73.7% and -21.1% | RPMI-8226 leukemia; 10 µM unless noted -11.5% and -19.3% | OVCAR-8 ovarian 5.3% and -16.5% | IGROV1 ovarian; 10 µM unless noted -24.8% and -70.7% | HS 578T breast; 10 µM unless noted -8.13%
-1.28% (active) and 25.8% (inactive): MOLT-4 leukemia; 10 µM unless noted
inactive: CCRF-CEM leukemia; 10 µM unless noted 12% and 18.6% | OVCAR-5 ovarian; 10 µM unless noted 16.6% and 15.4% | OVCAR-4 ovarian; 10 µM unless noted 26.2% and 25.2%
